Data taken from PubChem BioAssay (EPA / NIEHS).
Active and inactive are the calls of the source. Rule for the calls: active = hit-call score of the fitted dose curve at least 0.9, where 1 is the maximum; inactive = score below 0.9.

Experiment: CEETOX_H295R_ANDR_noMTC: CeeTox H295R High-throughput Steroidogenesis Assay for Androstenedione (ANDR), maximum tolerated concentration (MTC) filtered results only (AID 2283915)
Conditions: actives raise or lower the signal
How it was run: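 H295R cells, passage 10 or below, prestimulated 48 h with 10 uM forskolin, then exposed 48 h to chemical in 0.1% DMSO. Medium androstenedione extracted with MTBE, quantified by HPLC-MS/MS; concentrations not MTC-filtered; bidirectional fit versus DMSO.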

O=C(O)c1ccccc1C(=O)OCc1ccccc1
outcome: inactive
